Some of the results follow. Calls of active or inactive are those of the source. Cut-off read from the data, not from the text of the source: active = activation above about 33%; inactive = the rest.

For the assay, the target named is Neuropeptide Y receptor type 2 (Homo sapiens) (UniProt P49146). In words: human Y2 receptor positive modulation or activation – cell-based, confirmation (AID 1539). To be noted: cell-based NPY-Y2 potentiator/agonist assay; at 3.6 µM; active compounds read high.
Neuropeptide Y receptor type 2 (Homo sapiens), sequence (P49146 whole entry, looked up): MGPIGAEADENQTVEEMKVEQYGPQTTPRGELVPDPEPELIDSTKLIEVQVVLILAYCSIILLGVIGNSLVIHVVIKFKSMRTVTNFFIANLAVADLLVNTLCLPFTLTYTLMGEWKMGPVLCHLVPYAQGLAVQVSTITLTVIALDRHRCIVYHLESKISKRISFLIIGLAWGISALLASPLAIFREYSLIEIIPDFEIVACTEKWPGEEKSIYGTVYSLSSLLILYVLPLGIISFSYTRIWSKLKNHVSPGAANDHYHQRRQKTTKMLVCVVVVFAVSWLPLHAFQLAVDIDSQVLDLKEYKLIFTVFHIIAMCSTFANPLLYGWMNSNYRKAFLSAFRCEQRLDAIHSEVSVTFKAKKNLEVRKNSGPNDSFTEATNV
Consider `CN(C)c1ccc(CNC2C3CC4CC(C3)CC2C4)cc1` (stereo unspecified), for which the activation is 7.01% (inactive). Then `N/C(=N\S(=O)(=O)c1cc(C(F)(F)F)cc(C(F)(F)F)c1)c1cccs1`, with 20.3% (inactive); and `O=C1NC(c2ccc(-c3ccccc3[N+](=O)[O-])o2)C(C(=O)c2ccc(Cl)cc2)C(O)(C(F)(F)F)N1` (stereo unspecified), with 28.1% (inactive); and `O=C(NCc1ccccc1)c1ccc(S(=O)(=O)Nc2cccc(C(F)(F)F)c2)cc1`, with 10.8% (inactive). Then `COc1cc(NC(=O)c2ccccc2NS(=O)(=O)c2ccc(Cl)s2)cc(OC)c1`, with 0.49% (inactive); and `CN(Cc1ccccc1)C(=O)CCNC(=O)Cn1cnc2ccccc2c1=O`, with 11.1% (inactive); and `O=C(Nc1sc2c(c1-c1nc3ccccc3[nH]1)CCCC2)C1CC1`, with 19.1% (inactive). Then `Cc1ccc(CCNC(=O)C2CCN(S(=O)(=O)N3CCCC3)CC2)cc1`, with -1.21% (inactive); and `CC(Nc1ccccc1)c1cccnc1` (stereo unspecified), with 2.4% (inactive). As to `CC(=O)c1ccc2c(c1)OCCOCCOc1ccc(C(C)=O)cc1OCCOCCO2`, the activation is 19.6% (inactive). As for `COc1ccc2nc(NC(=O)NC3CCCCC3)sc2c1`, the figure is 40.8% (active).

These data come from PubChem BioAssay.
